# Counter-ions that a name gives are not always drawn.
# Test system: Saccharomyces cerevisiae BY4741 SeMeCo community
# Assay: z-score of prototroph abundance vs DMSO median; higher = larger share of this subpopulation than in DMSO controls
# Details: 10 µM; 24 h; SM minimal medium; subpopulation (auxotrophy): Prototroph
# Description: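 Fluorescent four-plasmid SeMeCo (self-establishing metabolically cooperating S. cerevisiae BY4741 community; plasmids pH-mRuby2, pL-mWasabi, pU-eCFP, pM-TagRFP657) was grown 24 h in minimal SM medium with each Selleck FDA-approved drug at 10 µM in 384-well plates. Cells were fixed and imaged by high-content confocal microscopy. For each auxotrophic subpopulation (and the prototroph), a z-score gives the deviation from the DMSO vehicle-control population median.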
row,SMILES,z-score of prototroph abundance
1,CC(NC(C)(C)C)C(=O)c1cccc(Cl)c1 (centres undefined) [Amfebutamone (Bupropion) HCl],0.49
2,O=[N+]([O-])C(Br)(CO)CO [Bronopol],-0.24
3,CN1C(=O)COc2c(C(=O)NC3CN4CCC3CC4)cc(Cl)cc21 (centres undefined) [Azasetron HCl],0.42
4,CC(C)N(CCC(C(N)=O)(c1ccccc1)c1ccccn1)C(C)C (centres undefined) [Disopyramide],-0.35
5,CCN(C)C(=O)Oc1cccc([C@H](C)N(C)C)c1 [Rivastigmine],-0.39
6,CN(C)[C@@H]1C(=O)C(C(N)=O)=C(O)[C@@]2(O)C(=O)C3=C(O)c4c(O)cccc4[C@@](C)(O)[C@H]3C[C@@H]12 [Tetracycline HCl],-0.24
7,Cn1cc(C2=C(c3cn(C4CCN(Cc5ccccn5)CC4)c4ccccc34)C(=O)NC2=O)c2ccccc21,0.73
8,C[C@@H]1CC[C@H]2[C@@H](C)C(=O)O[C@@H]3O[C@@]4(C)CC[C@@H]1[C@]32OO4 [Artemisinin],1.7
9,C=CCN1C[C@H](C(=O)N(CCCN(C)C)C(=O)NCC)C[C@@H]2c3cccc4[nH]cc(c34)C[C@H]21 [Cabergoline],-0.35
10,COc1ccc2c(c1)[C@]13CCCC[C@@H]1[C@H](C2)N(C)CC3 [Dextromethorphan hydrobromide hydrate],0.38
11,Oc1cccc2cccnc12 [8-Hydroxyquinoline],0.32
12,C=CN1CCCC1=O.II [Povidone iodine],-1.1
13,C=C[C@H]1CN2CC[C@H]1C[C@H]2[C@H](O)c1ccnc2ccccc12 [Cinchonidine],-0.41
14,CN1[C@@H]2CC[C@H]1C[C@@H](OC(=O)C(CO)c1ccccc1)C2 (some centres undefined) [Atropine sulfate monohydrate],0.64
15,CCN1CC2(OC(=O)c3ccccc3NC(C)=O)CCC(OC)C34C1C(CC23)C1(O)CC(OC)C2CC4C1(O)C2OC (centres undefined) [Lappaconitine],0.24
16,Nc1nc(N)nc(NC2CC2)n1 [Cyromazine],-1.21
17,NC(=O)CN1CCCC1=O [Piracetam],-1.9

row,SMILES,z-score of prototroph abundance
1,CN(C)C(=O)Oc1ccc[n+](C)c1 [Pyridostigmine Bromide],-0.27
2,O=C(O[C@H]1C[N+]2(CCCOc3ccccc3)CCC1CC2)C(O)(c1cccs1)c1cccs1 [Aclidinium Bromide],-0.31
3,CN(C)[C@@H]1C(=O)C(C(N)=O)=C(O)[C@@]2(O)C(=O)C3=C(O)c4c(O)cccc4[C@@](C)(O)[C@H]3[C@H](O)[C@@H]12 [Oxytetracycline (Terramycin)],-0.34
4,CC[C@H]1[C@@H]2C[C@H]3[C@@H]4N(C)c5ccccc5[C@]45C[C@@H]([C@@H]2[C@H]5O)N3[C@@H]1O [Ajmaline],0.22
5,Nc1ccncc1 [4-Aminopyridine],-0.05
6,COc1ccc(C(CN(C)C)C2(O)CCCCC2)cc1 (centres undefined) [Venlafaxine HCl],0
7,Cc1cc(C(C#N)c2ccc(Cl)cc2)c(Cl)cc1NC(=O)c1cc(I)cc(I)c1O (centres undefined) [Closantel],0
8,Oc1cc(Cl)ccc1Oc1ccc(Cl)cc1Cl [Triclosan],2.53
9,N[C@@H]1C[C@H]1c1ccccc1 [Tranylcypromine (2-PCPA) HCl],0.44
10,CC1(C)SC2C(N)C(=O)N2C1C(=O)O (centres undefined) [6-Aminopenicillanic acid],0.04
11,O=c1[nH]c2ccccc2n1CCCN1CCC(n2c(=O)[nH]c3cc(Cl)ccc32)CC1 [Domperidone],-0.65
12,CC(C)=CCOc1c2occc2cc2ccc(=O)oc12 [Imperatorin],-0.8
13,"NCC(O)c1ccc(O)cc1 (racemic) [(+,-)-Octopamine HCl]",0.28
14,C[N+]1(C)[C@@H]2C[C@@H](OC(=O)[C@H](CO)c3ccccc3)C[C@H]1[C@@H]1O[C@@H]12 [Methscopolamine],-0.68
15,CCCCCCCCCCCCCCCC[n+]1ccccc1 [Cetylpyridinium Chloride],-12.7
16,CN(C)[C@@H]1C(=O)C(C(N)=O)=C(O)[C@@]2(O)C(=O)C3=C(O)c4c(O)ccc(Cl)c4[C@@](C)(O)[C@H]3C[C@@H]12 [Chlortetracycline HCl],0.13
17,C[C@H]1O[C@H](O[C@H]2[C@H](O)[C@@H](O)[C@@H](O)[C@H](O)[C@@H]2O)[C@@H](N)C[C@@H]1NC(=N)C(=O)O [Kasugamycin hydrochloride],0.23

# From the supplement of paper PMC8975748
